Screening results as filed in PubChem.
Compounds with a hit are over-represented: about 2% of the library has one in this group of screens.
Neddylation inh: inhibitors of cullin neddylation, primary screen, biochemical, TR-FRET, uHTS, NAE and Ubc12; NEDD8-conjugating enzyme Ubc12 (Homo sapiens) + NEDD8-activating enzyme E1 regulatory …; inhibition, % at 25 µM; 360,000 tested, 0.58% active; AID 651699, 2012; in the data active = inhibition above about 36%
NadD block: inhibitors of S. aureus NadD, primary screen, biochemical, colorimetric, uHTS | Nicotinate-nucleotide adenylyltransferase NadD (Staphylococcus aureus N315) | purified NadD enzyme, colorimetric absorbance read-out | inhibition, % at 20 µM | 360,000 tested, 0.78% active | AID 602399, 2012; in the data active = inhibition above about 26%
ARNT TACC3 PPI: disruptors of ARNT/TACC3 protein interaction, primary screen, biochemical, AlphaScreen, single concentration. AlphaScreen His-ARNT PAS-B/GST-TACC3 binding, luminescence; TACC3 fragment carries E629A point mutation. inhibition, % at 9.99 µM. 390,000 tested, 0.66% active;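 active = mean inhibition of replicates at least 50% and at least half of replicates each reaching 50%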
DAGLB inhibitor: DAGLB lipase inhibitors, primary screen, biochemical, fluorescence, HTS | Diacylglycerol lipase-beta (Homo sapiens), Q8NCG7 | HEK293T DAGLB membrane lysate, EnzChek fluorogenic substrate | inhibition, % at 5.17 µM | 340,000 tested, 0.059% active; in the data active = inhibition above about 34%
sPLA2-III inh: human group III sPLA2 inhibitors, primary screen, biochemical, QFRET, BODIPY PC-A2 liposome substrate; Group 3 secretory phospholipase A2 (Homo sapiens), Q9NZ20; AID 743126, 2013; inhibition, % at 12.2 µM; QFRET BODIPY PC-A2 liposome hydrolysis, fluorescence; 370,000 tested, 0.56% active;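 active = inhibition above mean plus 3 SD of compounds lying within the high and low control bounds, cut at about 19% in these data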
Target sequence (Q9NZ20 whole entry, looked up): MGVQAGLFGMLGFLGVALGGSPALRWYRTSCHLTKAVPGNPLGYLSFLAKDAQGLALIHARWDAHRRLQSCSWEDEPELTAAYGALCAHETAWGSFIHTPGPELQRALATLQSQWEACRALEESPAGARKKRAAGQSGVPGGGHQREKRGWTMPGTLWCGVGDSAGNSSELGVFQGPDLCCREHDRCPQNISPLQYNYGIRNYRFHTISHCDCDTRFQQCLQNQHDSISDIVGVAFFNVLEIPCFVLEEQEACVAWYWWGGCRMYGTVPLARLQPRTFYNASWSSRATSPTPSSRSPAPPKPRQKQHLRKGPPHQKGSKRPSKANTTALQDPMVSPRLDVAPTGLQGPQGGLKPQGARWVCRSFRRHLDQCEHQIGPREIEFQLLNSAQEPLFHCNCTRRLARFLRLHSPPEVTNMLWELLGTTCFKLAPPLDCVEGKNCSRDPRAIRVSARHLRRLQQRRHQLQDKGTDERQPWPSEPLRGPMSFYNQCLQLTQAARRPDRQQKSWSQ
NadD conf: inhibitors of S. aureus NadD, confirmation, biochemical, colorimetric, single concentration | AID 624309, 2012 | shares compounds with NadD block | 2,000 tested, 13% active | inhibition, % at 20 µM | purified S. aureus NadD, colorimetric enzyme assay; in the data active = inhibition mostly above about 42%, no sharp cut-off; inactive = mostly below about 42%
Of the large screens only hits and unclear results are named; the others gave an inactive call (follow-up assays come after a bar, where shown).

COc1ccccc1NC(=O)C(=O)NNC(=O)COc1ccc2ccccc2c1	NadD block 34 | NadD conf inactive
COc1cc(C(=O)Nc2nc(-c3cc(C)ccc3C)c(C)s2)ccc1OCC(=O)Nc1ccc(F)cc1	NadD block 32.8 | NadD conf inactive
CCc1cc2c(=O)nc3n(c2s1)Cc1ccccc1/C3=C(/O)c1ccccc1Cl	NadD block 32 (not shown: Neddylation inh) | NadD conf inactive
O=C(COc1ncnc2sccc12)Nc1ccc(F)cc1F	NadD block 30 | NadD conf inactive
Cc1cc(C)n(-c2cc(N3CCN(S(=O)(=O)c4ccc(C)c(C)c4)CC3)ccc2[N+](=O)[O-])n1	none
COc1ccc(/C=C/C(=O)NC(=S)NN2CCCCC2c2cccnc2)cc1OC (configuration not stated)	none
Cn1c(-c2ccc(C=O)s2)nc2c3ccccc3c3ccccc3c21	NadD block 50 (not shown: Neddylation inh, ARNT TACC3 PPI) | NadD conf inactive
Cc1ccc([N+](=O)[O-])cc1-c1ccc(/C=N/NC(=O)c2cc3c(ccc4ccccc43)o2)o1	NadD block 32.7 | NadD conf inactive
COc1ccc(S(=O)(=O)Nc2cccc(-c3ccc(N4CCCCCC4)nn3)c2)c(OC)c1	NadD block 28.2 | NadD conf inactive
O=C(Nc1cccc(S(=O)(=O)NCc2ccco2)c1)c1cc(-c2ccccc2)nc2ccccc12	NadD block 35 (no result: ARNT TACC3 PPI) | NadD conf inactive
CO[C@H]1CN(C)C(=O)c2cc(NC(=O)NC(C)C)ccc2OC[C@@H](C)N(C(=O)CC2CC2)C[C@@H]1C	none (no result: Neddylation inh, NadD block, DAGLB inhibitor, sPLA2-III inh)
O=C1Nc2ccccc2Oc2cc([N+](=O)[O-])cc(Oc3ccccc3)c21	none (no result: ARNT TACC3 PPI)
Cc1ccc(S(=O)(=O)Nc2cccc3c2O[C@@H](CN(C)C(=O)Nc2ccc4c(c2)OCO4)[C@@H](C)CN([C@H](C)CO)C3=O)cc1	none (no result: Neddylation inh, NadD block, DAGLB inhibitor, sPLA2-III inh)
O=[N+]([O-])c1cc2c(cc1/C=N/Nc1nc(Nc3ccccc3)nc(N3CCCCC3)n1)OCO2	NadD block 39.4 | NadD conf inactive
CCCC(=O)N(c1ccc(OC)cc1)C1C=CS(=O)(=O)C1 (configuration not stated)	none
C[C@H](CO)N1C[C@H](C)[C@@H](CN(C)C(=O)CN(C)C)Oc2ncc(-c3ccc(F)cc3)cc2C1=O	none (no result: Neddylation inh, NadD block, DAGLB inhibitor, sPLA2-III inh)
CC(=O)N1CCN(c2ccccc2NC(=O)COc2ccccc2C)CC1	none
CCCCNC(=S)Nc1ccc2nc3n(c(=O)c2c1)CCCCC3	none (no result: ARNT TACC3 PPI)
COCC(=O)N[C@@H]1CC[C@H](CC(=O)N2CCCCC2)O[C@@H]1CO	none (no result: Neddylation inh, NadD block, DAGLB inhibitor, sPLA2-III inh)
CC(C)C[C@@H](CN1CCC[C@H]1CN1C(=O)C(=O)NC[C@@H]1Cc1ccccc1)N1C[C@H](Cc2ccccc2)N(CC2CCCCCC2)C(=O)C1=O	NadD block 40 (no result: ARNT TACC3 PPI, DAGLB inhibitor) | NadD conf inactive
O=C(Nc1ccccc1F)N[C@@H]1CC[C@H](CCNC(=O)C2CCCC2)O[C@H]1CO	none (no result: Neddylation inh, NadD block, DAGLB inhibitor, sPLA2-III inh)
CCOc1ccc(NC(=O)CN(C)C(=O)c2cc(-c3ccco3)nc3ccccc23)cc1OCC	none (not shown: Neddylation inh)
COc1ccc(S(=O)(=O)Nc2ccc3c(c2)C(=O)N([C@@H](C)CO)C[C@@H](C)[C@H](CN(C)C(=O)Nc2ccc(F)cc2)O3)cc1	none (no result: Neddylation inh, NadD block, DAGLB inhibitor, sPLA2-III inh)
COc1ccc(Cn2c(SCc3cc(C)ccc3C)nc3cc(OC)c(OC)cc3c2=N)cc1	NadD block 39 | NadD conf inactive
Cc1ccc(NC(=O)COC(=O)c2ccc3c(c2)NC(=O)C2CCCN32)cc1 (configuration not stated)	NadD block 38.0 | NadD conf inactive
CCOc1ccc(CCN2C(=O)C(=O)N([C@@H](Cc3ccccc3)CN3CCC[C@H]3CN3C(=O)C(=O)NC[C@@H]3CC(C)C)C[C@@H]2Cc2ccc(O)cc2)cc1	NadD block 30 (no result: ARNT TACC3 PPI, DAGLB inhibitor) | NadD conf inactive
Cc1ccc(NS(=O)(=O)c2cc([N+](=O)[O-])ccc2NNC(=S)Nc2cc(C)ccc2C)c(C)c1	NadD block 47 | NadD conf inactive
CC(C)(C)c1ccc(C2CC2C(=O)N/N=C\c2cc3ccccc3nc2Cl)cc1 (configuration not stated)	NadD block 36 | NadD conf inactive
CC(C)NC(=O)N(C)C[C@H]1Oc2ncc(C#Cc3ccncc3)cc2C(=O)N([C@@H](C)CO)C[C@@H]1C	none (no result: Neddylation inh, NadD block, DAGLB inhibitor, sPLA2-III inh)
COc1ccc(S(=O)(=O)N(C)C[C@@H]2Oc3ccc(NC(=O)Cn4cnnn4)cc3CC(=O)N([C@H](C)CO)C[C@@H]2C)cc1	none (no result: Neddylation inh, NadD block, DAGLB inhibitor, sPLA2-III inh)
C[C@H](CO)N1C[C@H](C)[C@@H](CN(C)C(=O)CCCN(C)C)OCCCC[C@H](C)Oc2ccc(NC(=O)Nc3ccc(C(F)(F)F)cc3)cc2C1=O	none (no result: Neddylation inh, NadD block, DAGLB inhibitor, sPLA2-III inh)
CC(C)NC(=O)N[C@H]1CC[C@H](CC(=O)NCc2ccc(Oc3ccccc3)cc2)O[C@H]1CO	none (no result: Neddylation inh, NadD block, DAGLB inhibitor, sPLA2-III inh)
CCCc1cc(=O)[nH]c(SCC(=O)Nc2sc3c(c2C#N)CCC(C)C3)n1 (configuration not stated)	NadD block 28 | NadD conf inactive
Cc1ccc(S(=O)(=O)Nc2ccc3c(c2)C(=O)N([C@@H](C)CO)C[C@@H](C)[C@H](CN(C)C(=O)c2ccncc2)OCCCC[C@H](C)O3)cc1	none (no result: Neddylation inh, NadD block, DAGLB inhibitor, sPLA2-III inh)
CC(C)C[C@H]1CNC(=O)C(=O)N1C[C@@H]1CCCN1C[C@H](Cc1ccc(O)cc1)N1C[C@H](Cc2ccccc2)N(CC2CCCCCC2)C(=O)C1=O	NadD block 33.8 (no result: ARNT TACC3 PPI, DAGLB inhibitor) | NadD conf inactive
C[C@@H]1CN([C@@H](C)CO)C(=O)c2cc(NC(=O)Nc3ccc4c(c3)OCO4)ccc2O[C@@H](C)CCCCO[C@@H]1CN(C)C(=O)Cc1ccccc1	none (no result: Neddylation inh, NadD block, DAGLB inhibitor, sPLA2-III inh)
CC(C)C[C@H]1CNC(=S)N1C[C@H]1CCCN1C[C@H](Cc1ccccc1)N1C[C@H](Cc2ccc(O)cc2)N(CC2CCCCCC2)C1=S	NadD block 42 (no result: ARNT TACC3 PPI, DAGLB inhibitor) | NadD conf inactive
Cc1cccc(S(=O)(=O)c2c(N)n(/N=C/c3cccnc3)c3nc4ccccc4nc23)c1	none (not shown: Neddylation inh)
Cc1cc(C)c2oc(-c3ccc(C)c(NC(=S)NC(=O)/C=C/c4ccco4)c3)nc2c1	NadD block 35 | NadD conf inactive
O=C(Nc1ccc(N2CCOCC2)nc1)c1cccs1	none
NNC(=O)c1oc2nc(-c3cccs3)cc(-c3ccco3)c2c1N	NadD block 35.7 (not shown: Neddylation inh) | NadD conf inactive
COc1ccc(NC(=O)Nc2cccc3c2O[C@H](CN(C)C(=O)Nc2c(C)noc2C)[C@H](C)CN([C@H](C)CO)C3=O)cc1	none (no result: Neddylation inh, NadD block, DAGLB inhibitor, sPLA2-III inh)
S=C(NNc1ccnc2cc(Cl)ccc12)Nc1ccc(Cl)cc1Cl	NadD block 29.6 | NadD conf inactive
COc1ccc(C(CCN2CCCC(C)C2)c2c(OC)cc(OC)c3c(-c4ccccc4)cc(=O)oc23)cc1 (configuration not stated)	none
COc1ccc(S(=O)(=O)N2C[C@@H](O)COC[C@@H]3O[C@@H](CC(=O)NCc4ccc(Cl)c(Cl)c4)CC[C@H]32)cc1	none (no result: Neddylation inh, NadD block, DAGLB inhibitor, sPLA2-III inh)
Cc1ccc(S(=O)(=O)N(C)C[C@@H]2OCCCC[C@@H](C)Oc3ccc(N(C)C)cc3C(=O)N([C@H](C)CO)C[C@H]2C)cc1	none (no result: Neddylation inh, NadD block, DAGLB inhibitor, sPLA2-III inh)
